From PubChem BioAssay (Tox21)
Values joined by “and” are separate entries in the source; they are usually repeats but may differ in a detail not shown here. Equal values may be shown once. Records with an inconclusive call do not appear. Entries that show only a call come without a potency. The source holds several records for some structures; these can differ, active in one and inactive in another. Active and inactive are the calls of the source. Unless noted, the call rests on the fitted dose curve; in most records, active means well fitted curve in the direction sought with a large enough effect in the repeat runs; inconclusive means weak or mixed curves; inactive means no such curve, though single readings can be large; an effect the other way counts as inactive or inconclusive.

Key:
[1] = qHTS assay to identify small molecule antagonists of the glucocorticoid receptor (GR) signaling pathway - cell viability counter screen (AID 720693); further: nearly all actives have a fitted effect of over 55% in size
[2] = qHTS assay for identifying genotoxic compounds that show differential cytotoxicity against isogenic chicken DT40 cell lines with known DNA damage response pathways - wild type cell line (AID 743012); further: nearly all actives have a fitted effect of over 60% in size; further: potency means the concentration at half of the fitted maximal effect
Summary of the method: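 Luminescent ATP viability signal (CellTiter-Glo, 30 min RT) recorded after wild type DT40 cells were incubated with compounds for 40 h at 37 C/5% CO2.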

[3] = qHTS assay for identifying genotoxic compounds that show differential cytotoxicity against isogenic chicken DT40 cell lines with known DNA damage response pathways - Rev3 mutant cell line (AID 743014); further: nearly all actives have a fitted effect of over 55% in size; further: potency means the concentration at half of the fitted maximal effect
[4] = qHTS assay for identifying genotoxic compounds that show differential cytotoxicity against isogenic chicken DT40 cell lines with known DNA damage response pathways - Rad54/Ku70 mutant cell line (AID 743015); further: nearly all actives have a fitted effect of over 60% in size; further: potency means the concentration at half of the fitted maximal effect
[5] = qHTS assay to identify small molecule antagonists of the androgen receptor (AR) signaling pathway - cell viability counter screen (AID 743033; further: nearly all actives have a fitted effect of over 45% in size)
[6] = qHTS assay to identify small molecule antagonists of the androgen receptor (AR) signaling pathway using the MDA cell line - cell viability counter screen (AID 743041; further: nearly all actives have a fitted effect of over 45% in size)
Summary of the method: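 qHTS viability read-out; MDA-kb2 AR-luc; R1881-stimulated; 16 h exposure at 37C, 0% CO2; CellTiter-Fluor, 30 min; fluorescence intensity.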

[7] = qHTS assay to identify small molecule antagonists of the thyroid receptor (TR) signaling pathway - cell viability counter screen (AID 743064); further: nearly all actives have a fitted effect of over 50% in size
Summary of the method: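 Same-well viability check: GH3.TRE-Luc cells stimulated with 1 nM T3 alongside test compound for 23.5 h, followed by CellTiter-Fluor fluorescence.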

[8] = qHTS assay to identify small molecule antagonists of the thyroid receptor (TR) signaling pathway (AID 743065); further: series mostly up to about 70 µM; nearly all actives have a fitted effect of over 55% in size
Summary of the method: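 GH3.TRE-Luc rat pituitary cells carrying two TR response elements driving luciferase were plated for 4 h, given compound plus 1 nM T3 (final), and incubated 23.5 h at 37 C. ONE-Glo luminescence measured reporter inhibition; CellTiter-Fluor fluorescence tracked cytotoxicity.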

[9] = system: thyroid hormone receptor (rat, GH3 cells); experiment: qHTS assay to identify small molecule agonists of the thyroid receptor (TR) signaling pathway (AID 743066; calls by dose curve)
[10] = qHTS assay to identify small molecule antagonists of the estrogen receptor alpha (ER-alpha) signaling pathway - cell viability counter screen (AID 743074; calls by dose curve; further: nearly all actives have a fitted effect of over 45% in size)
[11] = qHTS assay to identify small molecule antagonists of the estrogen receptor alpha (ER-alpha) signaling pathway using the BG1 cell line - cell viability counter screen (AID 743081);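 further: compound given together with 17beta-estradiol as the ER stimulus; series mostly up to about 70 µM; nearly all actives have a fitted effect of over 45% in size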
[12] = target: Aromatase (Homo sapiens) (UniProt P11511); experiment: qHTS assay to identify aromatase inhibitors (AID 743083); further: series mostly up to about 70 µM; nearly all actives have a fitted effect of over 55% in size
[13] = target: Estrogen receptor (Homo sapiens) (UniProt P03372); experiment: qHTS assay to identify small molecule agonists of the estrogen receptor alpha (ER-alpha) signaling pathway (AID 743075; calls by dose curve)
[14] = target: Estrogen receptor (Homo sapiens) (UniProt P03372); experiment: qHTS assay to identify small molecule agonists of the estrogen receptor alpha (ER-alpha) signaling pathway using the BG1 cell line (AID 743079); further: nearly all actives have a fitted effect of over 20% in size; further: potency means the concentration at half of the fitted maximal effect
[15] = target: Estrogen receptor (Homo sapiens) (UniProt P03372); experiment: qHTS assay to identify small molecule antagonists of the estrogen receptor alpha (ER-alpha) signaling pathway (AID 743069; active means well fitted curve in the direction sought with a large enough effect in the signal ratio in the repeat runs, not every such curve was filed as active; the % refers to the signal ratio)
Summary of the method: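 Screening used a UAS-driven beta-lactamase reporter integrated into HEK293 cells expressing ER-alpha, stimulated with 17beta-estradiol alongside test compounds over 18 hr at 37C; signal came from LiveBLAzer B/G FRET fluorescence.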

[16] = qHTS assay to identify small molecule antagonists of the estrogen receptor alpha (ER-alpha) signaling pathway using the BG1 cell line (AID 743080; calls by dose curve;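 further: BG1 cells stimulated with 17beta-estradiol alongside compound; nearly all actives have a fitted effect of over 25% in size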; further: potency means the concentration at half of the fitted maximal effect)
Summary of the method: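 Luminescence from a 4×ERE-luciferase reporter in BG1-Luc-4E2 cells served as read-out. Cells, pre-cultured 5 days in stripped-serum phenol-red-free medium, were exposed to compound with 17beta-estradiol co-stimulation for 21.5 h at 37 C.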

[17] = target: Androgen receptor (Homo sapiens) (UniProt P10275); experiment: qHTS assay to identify small molecule antagonists of the androgen receptor (AR) signaling pathway (AID 743035; active means well fitted inhibition curve with a large enough effect in the signal ratio in the repeat runs, not every such curve was filed as active; the % refers to the signal ratio)
Summary of the method: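 Quantitative HTS of the Tox21 10K library used HEK293 AR-UAS-bla cells stimulated with R1881 alongside compound for 16 h at 37C, followed by beta-lactamase FRET detection (LiveBLAzer B/G, 2 h, RT).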

[18] = target: Androgen receptor (Homo sapiens) (UniProt P10275); experiment: qHTS assay to identify small molecule agonists of the androgen receptor (AR) signaling pathway using the MDA cell line (AID 743040; further: nearly all actives have a fitted effect of over 20% in size)
Summary of the method: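 Agonist activity is measured as luciferase luminescence in human MDA-kb2 cells whose MMTV reporter responds to both AR and GR. Compounds in DMSO incubate 16 h at 37C, 0% CO2, and ONE-Glo is read after 30 min.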

[19] = target: Androgen receptor (Homo sapiens) (UniProt P10275); experiment: qHTS assay to identify small molecule antagonists of the androgen receptor (AR) signaling pathway using the MDA cell line (AID 743042; further: nearly all actives have a fitted effect of over 55% in size)
Summary of the method: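 MDA-kb2 cells (human breast carcinoma, stably carrying an MMTV-luciferase reporter responsive to AR and GR) were plated at 3,000 cells/well and preincubated 5 hr at 37C, then given compound plus R1881 agonist for 16 h. ONE-Glo luminescence was read.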

[20] = target: Androgen receptor (Homo sapiens) (UniProt P10275); experiment: qHTS assay to identify small molecule agonists of the androgen receptor (AR) signaling pathway (AID 743036; active means well fitted activation curve with a large enough effect in the signal ratio in the repeat runs, with a control signal flat, not every such curve was filed as active; the % refers to the signal ratio)
Summary of the method: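 Agonist activity was scored by beta-lactamase reporter fluorescence in stably transfected HEK293 cells exposed to compounds for 16 h at 37C and 5% CO2. Substrate loading took 2 h at room temperature.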

Sequence of Androgen receptor (Homo sapiens) (P10275 whole entry, looked up): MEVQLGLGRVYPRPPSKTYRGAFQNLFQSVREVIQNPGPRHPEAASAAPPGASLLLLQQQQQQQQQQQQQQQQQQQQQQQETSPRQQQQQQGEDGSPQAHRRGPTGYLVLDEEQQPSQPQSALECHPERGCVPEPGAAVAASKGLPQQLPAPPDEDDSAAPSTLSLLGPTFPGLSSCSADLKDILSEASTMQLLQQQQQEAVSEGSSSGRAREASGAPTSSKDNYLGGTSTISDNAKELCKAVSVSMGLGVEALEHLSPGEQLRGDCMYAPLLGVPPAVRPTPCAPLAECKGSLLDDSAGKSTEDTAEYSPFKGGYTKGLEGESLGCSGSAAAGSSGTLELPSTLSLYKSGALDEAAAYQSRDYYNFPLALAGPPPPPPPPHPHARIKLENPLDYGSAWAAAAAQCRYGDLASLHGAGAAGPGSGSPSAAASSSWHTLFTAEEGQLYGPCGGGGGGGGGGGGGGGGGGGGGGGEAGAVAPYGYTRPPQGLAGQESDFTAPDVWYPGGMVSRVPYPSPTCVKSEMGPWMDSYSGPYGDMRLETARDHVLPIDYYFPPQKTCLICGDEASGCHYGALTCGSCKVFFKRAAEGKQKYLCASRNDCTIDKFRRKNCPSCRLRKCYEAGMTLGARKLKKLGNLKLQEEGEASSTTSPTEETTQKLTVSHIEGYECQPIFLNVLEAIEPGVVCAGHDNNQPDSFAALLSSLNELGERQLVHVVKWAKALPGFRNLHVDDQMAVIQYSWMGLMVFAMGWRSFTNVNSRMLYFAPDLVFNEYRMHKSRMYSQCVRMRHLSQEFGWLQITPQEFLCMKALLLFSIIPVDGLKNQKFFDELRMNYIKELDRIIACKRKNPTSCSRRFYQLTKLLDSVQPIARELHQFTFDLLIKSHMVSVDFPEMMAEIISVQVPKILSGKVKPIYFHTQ
Sequence of Estrogen receptor (Homo sapiens) (P03372 whole entry, looked up): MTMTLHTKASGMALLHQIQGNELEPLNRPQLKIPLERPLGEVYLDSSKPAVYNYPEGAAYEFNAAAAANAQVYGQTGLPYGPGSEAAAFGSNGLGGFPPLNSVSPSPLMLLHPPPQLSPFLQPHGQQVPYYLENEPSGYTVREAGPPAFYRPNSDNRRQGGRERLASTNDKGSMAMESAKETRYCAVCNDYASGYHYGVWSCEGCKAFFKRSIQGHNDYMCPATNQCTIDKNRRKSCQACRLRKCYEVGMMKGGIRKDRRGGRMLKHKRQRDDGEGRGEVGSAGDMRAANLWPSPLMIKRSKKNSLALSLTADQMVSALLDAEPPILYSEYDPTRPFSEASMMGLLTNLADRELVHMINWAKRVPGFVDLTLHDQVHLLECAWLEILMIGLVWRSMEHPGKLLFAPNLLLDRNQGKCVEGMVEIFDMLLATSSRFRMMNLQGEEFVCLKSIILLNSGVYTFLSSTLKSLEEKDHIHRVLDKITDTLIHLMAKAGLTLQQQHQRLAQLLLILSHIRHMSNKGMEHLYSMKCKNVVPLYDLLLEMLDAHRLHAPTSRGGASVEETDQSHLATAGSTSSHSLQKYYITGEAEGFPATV
Sequence of Aromatase (Homo sapiens) (P11511 whole entry, looked up): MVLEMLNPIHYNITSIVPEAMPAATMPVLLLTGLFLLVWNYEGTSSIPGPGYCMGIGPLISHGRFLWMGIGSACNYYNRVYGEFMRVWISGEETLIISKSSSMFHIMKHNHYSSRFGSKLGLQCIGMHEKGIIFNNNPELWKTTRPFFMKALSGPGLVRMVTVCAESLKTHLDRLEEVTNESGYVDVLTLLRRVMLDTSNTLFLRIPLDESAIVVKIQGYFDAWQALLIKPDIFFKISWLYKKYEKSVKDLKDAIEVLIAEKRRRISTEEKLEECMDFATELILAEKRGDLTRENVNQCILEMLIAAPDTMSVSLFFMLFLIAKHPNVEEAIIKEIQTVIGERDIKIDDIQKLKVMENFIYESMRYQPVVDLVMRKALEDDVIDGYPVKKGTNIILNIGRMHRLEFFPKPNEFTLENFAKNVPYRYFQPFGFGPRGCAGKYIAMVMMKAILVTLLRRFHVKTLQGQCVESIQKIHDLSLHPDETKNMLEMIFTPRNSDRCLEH

Row | Compound | outcome [1] | Potency [2] | Potency [3] | Potency [4] | Potency [5] | Potency [6] | Potency [7] | Potency [8] | outcome [9] | outcome [10] | outcome [11] | Potency [12] | outcome [13] | Potency [14] | outcome [15] | Potency [16] | Potency [17] | outcome [18] | Potency [19] | outcome [20]
1 | C=CC(OCC)OCC | inactive | inactive | inactive | inactive | inactive | inactive | inactive | inactive | inactive | inactive | inactive | inactive |  |  |  |  |  |  |  | 
2 | Cc1cc2cc3c(C)cc(=O)oc3c(C)c2o1 | inactive | inactive | inactive | inactive | inactive | inactive | inactive | inactive | inactive | inactive | inactive | inactive | inactive | inactive |  |  |  |  |  | 
3 | Cc1nc2n(c(=O)c1CCN1CCC(c3noc4cc(F)ccc34)CC1)CCC[C@H]2O | inactive | inactive |  | inactive | inactive | inactive | inactive | inactive | inactive | inactive | inactive | inactive | inactive | inactive | inactive | inactive |  |  |  | 
4 | CC(=C(CCOC(=O)C(C)C)SSC(CCOC(=O)C(C)C)=C(C)N(C=O)Cc1cnc(C)nc1N)N(C=O)Cc1cnc(C)nc1N | inactive | inactive |  | inactive | inactive | inactive | inactive | inactive | inactive | inactive | inactive | inactive | inactive |  | inactive | inactive |  |  |  | 
5 | CCOc1cc(NC(C)=O)ccc1C(=O)OC | inactive | inactive |  | inactive | inactive | inactive | inactive | inactive | inactive | inactive | inactive | inactive | inactive | inactive | inactive | inactive |  |  |  | 
6 | CCCCOC(=O)c1ccccc1 | inactive | inactive |  | inactive | inactive | inactive |  |  |  | inactive | inactive | inactive | inactive | 34.4 µM (active) | inactive | inactive | inactive | inactive | inactive | 
7 | CCCCOCCOC(=O)COc1nc(Cl)c(Cl)cc1Cl | inactive | inactive |  | inactive | inactive | inactive | inactive | inactive | inactive | inactive | inactive | inactive | inactive | inactive | inactive | inactive |  |  |  | 
8 | CC(C)NCC(O)COc1ccc(COCCOC(C)C)cc1 (stereo not drawn) | inactive | inactive |  | inactive and 26.6 µM (active) | inactive | inactive | inactive | inactive | inactive | inactive | inactive |  | inactive | inactive | inactive | inactive | inactive | inactive | inactive | inactive
9 | CCCCCCOc1ccccc1C(N)=O | inactive | 23.7 µM (active) | 21.1 µM (active) | 21.1 µM (active) |  |  | inactive |  | inactive | inactive | inactive | inactive | inactive |  | inactive | 33.5 µM (active) |  |  |  | 
10 | Nc1ccc(S(=O)(=O)Nc2ccc(Cl)nn2)cc1 | inactive | inactive |  | inactive | inactive | inactive | inactive | inactive | inactive | inactive | inactive | inactive | inactive | inactive | inactive | inactive | inactive | inactive | inactive | inactive
11 | O=C(NCC(O)CO)c1c(I)c(C(=O)NCC(O)CO)c(I)c(N(CCO)C(=O)CO)c1I (stereo not drawn) | inactive | inactive |  | inactive | inactive | inactive | inactive | inactive | inactive | inactive | inactive |  |  |  |  |  |  |  |  | 
12 | CCCCCCCCCCCCCC | inactive | inactive | inactive | inactive |  | inactive |  |  |  | inactive | inactive | inactive |  |  |  |  |  |  |  | 
13 | COP(=O)(OC)OC(c1ccc(Cl)cc1)P(=O)(OC)OC (stereo not drawn) | inactive | inactive |  | inactive | inactive | inactive | inactive | inactive | inactive | inactive | inactive | inactive | inactive | inactive | inactive | inactive |  |  |  | 
14 | CC(=O)NCc1c(I)c(NC(C)=O)c(I)c(C(=O)O)c1I | inactive | inactive |  | inactive | inactive | inactive | inactive | inactive | inactive | inactive | inactive | inactive | inactive | 13.3 µM (active) | inactive | inactive |  | inactive | inactive | inactive
15 | CC(C)C(=O)OCCc1ccccc1 | inactive | inactive |  | inactive | inactive | inactive | inactive | inactive | inactive | inactive | inactive | inactive | inactive | inactive | inactive | inactive |  |  |  | 
16 | C[C@H](CCC(=O)O)[C@H]1CC[C@H]2[C@@H]3C(=O)C[C@@H]4CC(=O)CC[C@]4(C)[C@H]3CC(=O)[C@]12C | inactive | inactive | inactive |  | inactive |  |  |  | inactive | inactive | inactive | inactive | inactive | inactive | inactive | inactive |  |  |  | 
17 | ClCCCl | inactive | inactive | inactive |  | inactive | inactive |  | inactive | inactive | inactive | inactive | inactive | inactive | inactive | inactive | inactive |  |  |  | 
18 | CC1(CO)CN(c2ccccc2)NC1=O (stereo not drawn) | inactive | inactive |  | inactive | inactive | inactive | inactive |  | inactive | inactive | inactive | inactive |  |  |  |  | inactive | inactive | inactive | 
19 | NNc1nnc(NN)c2ccccc12 | inactive | inactive |  | inactive | inactive | inactive | inactive | inactive | inactive | inactive | inactive | inactive | inactive | inactive | inactive | inactive |  |  |  | 
20 | CCCCNC1CC(C)(C)NC(C)(C)C1 | inactive | inactive | 48.6 µM (active) |  | inactive | inactive |  |  | inactive | inactive |  | inactive | inactive | inactive | inactive | inactive |  |  |  | 
21 | c1ccc2nccnc2c1 | inactive | inactive |  | 63.1 µM (active) | inactive | inactive | inactive | inactive | inactive |  | inactive | inactive | inactive | inactive | inactive | inactive |  |  |  | 
22 | C=C1CC/C=C(\C)CC[C@@H]2[C@@H]1CC2(C)C | inactive | inactive |  | inactive | inactive | inactive | inactive | inactive | inactive | inactive | inactive | inactive | inactive | inactive | inactive | inactive |  |  |  | 
23 | Cc1ccccc1N=O | inactive | inactive |  | inactive | inactive | inactive | inactive | inactive | inactive | inactive | inactive |  |  |  |  |  |  |  |  | 
24 | COC(=O)c1ccccc1C(=O)c1ccc(OCCN2CCCCC2)cc1 | inactive | 1.88 µM (active) | 1.06 µM (active) | 2.11 µM (active) | inactive | inactive |  |  | inactive | inactive | inactive | inactive | inactive | inactive | inactive | inactive |  |  |  | 
25 | CC(CC=O)CCCC(C)(C)O (stereo not drawn) | inactive | inactive |  | inactive | inactive | inactive | inactive | inactive | inactive | inactive | inactive | inactive | inactive | inactive | inactive | inactive | inactive | inactive | inactive | inactive
